Data from PubChem BioAssay AID1159580 (chemical genetic matrix, 2015).
In all, about 5,500 compounds went through this assay and about 2,000 (36%) were called active. Another 18% or so got no clear call; they are omitted. Cut-off read from the data, not from the text of the source: active = normalized growth mostly below about 0.91 (no sharp cut-off); inconclusive = no clear call, values can overlap the other calls; inactive = mostly above about 0.92. Some of the results follow.

Test: chemical genetic growth profiling, strain panel (AID 1159580);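 note: tested at 20 µM; growth read once vehicle control cultures reached saturation at 30 °C; 1 = growth at the plate median or of vehicle wells; lower values mean less growth of the strain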
Details: S. cerevisiae deletion strains, growth OD

Measured: normalized growth

N[C@H](CCC(=O)NCS(=O)(=O)O)C(=O)O
inactive: locus YAL013W, strain DEP1, hits give low values 1.01 | locus YAL040C, strain CLN3, hits give low values 0.996 | locus YCL061C, strain MRC1 (second series), hits give low values 1.01 | locus YDR150W, strain NUM1, hits give low values 1 | locus YDR363W, strain ESC2, hits give low values 1.02 | locus YER002W, strain NOP16, hits give low values 1.02 | locus YGR078C, strain PAC10, hits give low values 0.997 | locus YGR229C, strain SMI1, hits give low values 1.03 | locus YMR263W, strain SAP30, hits give low values 1.01 | locus YMR307W, strain GAS1, hits give low values 1 | locus YNL128W, strain TEP1, hits give low values 1 | locus YNL175C, strain NOP13, hits give low values 0.998 | locus YNL197C, strain WHI3, hits give low values 0.997 | locus YNL224C, strain SQS1, hits give low values 0.986 | locus YNL322C, strain KRE1, hits give low values 1.01 | locus YOR083W, strain WHI5 (second series), hits give low values 0.981 | locus YPL055C, strain LGE1, hits give low values 1.02 | locus YPL241C, strain CIN2, hits give low values 1
